In PubChem BioAssay (NCATS):
Inconclusive results are not listed. Active and inactive are the calls of the source. The call rests on the fitted dose curve; in most records, active means well fitted cell-killing curve with a large enough effect; inconclusive means small, poorly fitted or top-dose-only effect, or effect the other way; inactive means flat fitted curve, though single readings scatter.

Key:
Test in all cases: Primary qHTS to identify gynecologic anti-cancer compounds using libraries of approved drugs and bioactive compounds (AID 1345084); further: nearly all actives have a fitted effect of over 55% in size
C33A = settings: Gynecologic cancer cell panel viability, ATPlite luminescence, 48 h; series mostly up to 57.5 µM
Summary of the method: (§1)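 Cells, 1,000 per well, were allowed to settle for 16 h at 37 C before compound addition. Five concentrations were tested for 48 h, and viability was read by ATPlite luminescence after 15 min at room temperature.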

CAOV3 = settings: Gynecologic cancer cell panel viability, ATPlite luminescence, 48 h; series mostly up to 57.5 µM
Summary of the method: as §1

CASKI = settings: Gynecologic cancer cell panel viability, ATPlite luminescence, 48 h; series mostly up to 57.5 µM
Summary of the method: as §1

Es-2 = settings: Gynecologic cancer cell panel viability, ATPlite luminescence, 48 h; series mostly up to 57.5 µM
Summary of the method: as §1

HeLa = settings: Gynecologic cancer cell panel viability, ATPlite luminescence, 48 h; series mostly up to 57.5 µM
Summary of the method: as §1

Hek293T = settings: Gynecologic cancer cell panel viability, ATPlite luminescence, 48 h, control line for the selectivity index; series mostly up to 57.5 µM
Summary of the method: as §1

JEG-3 = settings: Gynecologic cancer cell panel viability, ATPlite luminescence, 48 h; series mostly up to 57.5 µM
Summary of the method: as §1

OV90 = settings: Gynecologic cancer cell panel viability, ATPlite luminescence, 48 h; series mostly up to 57.5 µM
Summary of the method: as §1

PA-1 = settings: Gynecologic cancer cell panel viability, ATPlite luminescence, 48 h; series mostly up to 57.5 µM
Summary of the method: as §1

SKOV3 = settings: Gynecologic cancer cell panel viability, ATPlite luminescence, 48 h; series mostly up to 57.5 µM
Summary of the method: as §1

Tov-21-G = settings: Gynecologic cancer cell panel viability, ATPlite luminescence, 48 h; series mostly up to 57.5 µM
Summary of the method: as §1

Tov112D = settings: Gynecologic cancer cell panel viability, ATPlite luminescence, 48 h; series mostly up to 57.5 µM
Summary of the method: as §1
On the % scale 0 is the no-effect control and ±100 the full control effect.

CC(C)/C=C1\NC(=O)C(C(C)C)n2c1nc1c(c2=O)C=CC=CO1 (stereo unspecified)
inactive: Potency (C33A) | Potency (CAOV3) | Potency (CASKI) | Potency (Es-2) | Potency (HeLa) | Potency (Hek293T) | Potency (JEG-3) | Potency (OV90) | Potency (PA-1) | Potency (SKOV3) | Potency (Tov-21-G) | Potency (Tov112D)

CC1(C(=O)O)CCCC2(C)C3CCC4CC3(CCC12)CC4=O (stereo unspecified)
inactive: Potency (C33A) | Potency (CAOV3) | Potency (CASKI) | Potency (Es-2) | Potency (HeLa) | Potency (Hek293T) | Potency (JEG-3) | Potency (OV90) | Potency (PA-1) | Potency (SKOV3) | Potency (Tov-21-G) | Potency (Tov112D)

c1cc(OCCCN2CCCCC2)ccc1CN1CCCCC1
inactive: Potency (C33A) | Potency (CAOV3) | Potency (CASKI) | Potency (Es-2) | Potency (HeLa) | Potency (Hek293T) | Potency (JEG-3) | Potency (OV90) | Potency (PA-1) | Potency (SKOV3) | Potency (Tov-21-G) | Potency (Tov112D)

COc1cc(/C=C/C(=O)OC[C@H]2O[C@@](CO)(O[C@H]3O[C@H](CO)[C@@H](O)[C@H](O)[C@H]3O)[C@@H](OC(=O)/C=C/c3ccc(O)c(OC)c3)[C@@H]2O)ccc1O
inactive: Potency (C33A) | Potency (CAOV3) | Potency (CASKI) | Potency (Es-2) | Potency (HeLa) | Potency (Hek293T) | Potency (JEG-3) | Potency (OV90) | Potency (PA-1) | Potency (SKOV3) | Potency (Tov-21-G) | Potency (Tov112D)

CC(=O)O[C@H]1[C@@H](O)[C@H](O[C@H]2[C@@H]3C=CO[C@@H](O[C@H]4O[C@@H](CO)[C@H](O)[C@@H](O)[C@@H]4O)[C@@H]3[C@@]3(CO)O[C@@H]23)O[C@@H](C)[C@@H]1OC(=O)/C=C/c1ccccc1
inactive: Potency (C33A) | Potency (CAOV3) | Potency (CASKI) | Potency (Es-2) | Potency (HeLa) | Potency (Hek293T) | Potency (JEG-3) | Potency (OV90) | Potency (PA-1) | Potency (SKOV3) | Potency (Tov-21-G) | Potency (Tov112D)

C[C@@H]1O[C@@H](O[C@H]2[C@H](O[C@H]3[C@H](O)[C@@H](C(=O)O)O[C@@H](O[C@H]4CC[C@@]5(C)C(CC[C@]6(C)C5CC[C@]57OC[C@@]8(CCC(C)(C)CC85)[C@H](O)C[C@]76C)C4(C)C)[C@@H]3O[C@@H]3O[C@H](CO)[C@@H](O[C@@H]4OC[C@@H](O)[C@H](O)[C@H]4O)[C@H](O)[C@H]3O)O[C@H](CO)[C@H](O)[C@@H]2O)[C@H](O)[C@H](O)[C@H]1O (stereo partly specified)
inactive: activity change, negative = cytotoxicity (C33A) -0.321% [at 6.55 µM] | activity change, negative = cytotoxicity (CAOV3) 1.86% [at 6.55 µM] | activity change, negative = cytotoxicity (CASKI) 3.57% [at 6.55 µM] | activity change, negative = cytotoxicity (Es-2) -2.01% [at 6.55 µM] | activity change, negative = cytotoxicity (HeLa) 1.31% [at 6.55 µM] | activity change, negative = cytotoxicity (Hek293T) 4.69% [at 6.55 µM] | activity change, negative = cytotoxicity (JEG-3) 1.85% [at 6.55 µM] | activity change, negative = cytotoxicity (OV90) -19.1% [at 6.55 µM] | activity change, negative = cytotoxicity (PA-1) 5.43% [at 6.55 µM] | activity change, negative = cytotoxicity (SKOV3) 0% [at 6.55 µM] | activity change, negative = cytotoxicity (Tov-21-G) -4.6% [at 6.55 µM] | activity change, negative = cytotoxicity (Tov112D) 10.2% [at 6.55 µM]

COCC1OC(OC(C)(C)C2CCC3(C)C=C(C4CCC5C4(C)CC(O)C4OC(C(C)(C)OC6OC(CO)C(O)C(O)C6NC(C)=O)CCC45C)CCC3O2)C(NC(C)=O)C(O)C1O (stereo unspecified)
inactive: activity change, negative = cytotoxicity (C33A) 10.6% [at 11.6 µM] | activity change, negative = cytotoxicity (CAOV3) -5.9% [at 11.6 µM] | activity change, negative = cytotoxicity (CASKI) 12.8% [at 11.6 µM] | activity change, negative = cytotoxicity (Es-2) 0.877% [at 11.6 µM] | activity change, negative = cytotoxicity (HeLa) 1.62% [at 11.6 µM] | activity change, negative = cytotoxicity (Hek293T) -4.4% [at 11.6 µM] | activity change, negative = cytotoxicity (JEG-3) 3.33% [at 11.6 µM] | activity change, negative = cytotoxicity (OV90) 3.61% [at 11.6 µM] | activity change, negative = cytotoxicity (PA-1) -1.55% [at 11.6 µM] | activity change, negative = cytotoxicity (SKOV3) 9.88% [at 11.6 µM] | activity change, negative = cytotoxicity (Tov-21-G) 1.68% [at 11.6 µM] | activity change, negative = cytotoxicity (Tov112D) -1.97% [at 11.6 µM]

CC1(C)CC[C@]2(C(=O)O)CC[C@]3(C)C(=CCC4[C@@]5(C)C[C@@H](O)[C@H](O)C(C)(C)C5CC[C@]43C)C2C1 (stereo partly specified)
inactive: Potency (C33A) | Potency (CAOV3) | Potency (CASKI) | Potency (Es-2) | Potency (HeLa) | Potency (Hek293T) | Potency (JEG-3) | Potency (OV90) | Potency (PA-1) | Potency (Tov-21-G) | Potency (Tov112D)

CC(C)c1cc(C(=O)N2CC[C@@H](NC(=O)C3CC3)C2)n[nH]1
inactive: Potency (C33A) | Potency (CAOV3) | Potency (CASKI) | Potency (Es-2) | Potency (HeLa) | Potency (Hek293T) | Potency (JEG-3) | Potency (OV90) | Potency (PA-1) | Potency (Tov-21-G) | Potency (Tov112D)
